In the library only some 7.3% were active in any assay of this set; here they are far more common.
NPC1 prom act = NPC1 promoter activation. Huh7 NPC1 promoter luciferase reporter, 24 h. Potency, µM (doses to about 9.22 µM), without a hit: at the highest dose activation, usual class: activators. 320,000 compounds, 2.4% hits. AID 485313; note: % of control where 0% means no effect; nearly all actives have a fitted effect of over 60% in size
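Luminescence read-out of NPC1 promoter-driven luciferase in stably transfected Huh7 cells; compounds delivered in DMSO and left 24 h at 37C, 5% CO2, qHTS titration format.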
ELG1 genotoxic = genotoxicity induction in ELG1-luciferase HEK293T cells | HEK293T ELG1-luciferase reporter, luminescence, 16 h | Potency, µM (titrated, usually from 46 µM), for the others: at the top dose activity change, positive = activation, actives largely listed as activators | 330,000 compounds, 1.3% hits | AID 504466; note: % of control where 0% means no effect; nearly all actives have a fitted effect of over 60% in size
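DMSO vehicle served as control against compound-treated ELG1-luciferase HEK293T cells; exposure lasted 16 hr at 37 °C and 5% CO2, followed by ONE-Glo luminescence detection after 30 min.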
SMN2 splice enh = increases expression of the SMN2 splice variant | HEK293 SMN2-luciferase splicing reporter, luminescence, 30-36 h | Potency, µM (titrated, usually from 46.1 µM), inactives show top-dose activity change, positive = activation, usual class: activators | 210,000 compounds, 2.8% hits | AID 1458; note: % of control where 0% means no effect; nearly all actives have a fitted effect of over 55% in size
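HEK293 cells carry an SMN2 […]–luciferase reporter in which exon 7 inclusion puts luciferase in frame. Cells were plated 10-12 h before compound addition, then incubated 30-36 h at 37C. ONE-Glo luminescence was read; sodium butyrate at 4.5 mM final served as control.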
FLuc counter = inhibits or activates purified firefly luciferase, miR-21 counter-screen. P08659. purified FLuc, Km substrates, luminescence inhibition. Potency, µM (top dose mostly 57.5 µM), without a hit: at the highest dose activity change, negative = inhibition, most hits filed as inhibitors. 360,000 compounds, 6.9% hits. AID 588342;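 note: plate controls were vehicle for no effect and reference inhibitor for full effect; nearly all actives have a fitted effect of over 55% in size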
Target sequence (P08659 whole entry, looked up): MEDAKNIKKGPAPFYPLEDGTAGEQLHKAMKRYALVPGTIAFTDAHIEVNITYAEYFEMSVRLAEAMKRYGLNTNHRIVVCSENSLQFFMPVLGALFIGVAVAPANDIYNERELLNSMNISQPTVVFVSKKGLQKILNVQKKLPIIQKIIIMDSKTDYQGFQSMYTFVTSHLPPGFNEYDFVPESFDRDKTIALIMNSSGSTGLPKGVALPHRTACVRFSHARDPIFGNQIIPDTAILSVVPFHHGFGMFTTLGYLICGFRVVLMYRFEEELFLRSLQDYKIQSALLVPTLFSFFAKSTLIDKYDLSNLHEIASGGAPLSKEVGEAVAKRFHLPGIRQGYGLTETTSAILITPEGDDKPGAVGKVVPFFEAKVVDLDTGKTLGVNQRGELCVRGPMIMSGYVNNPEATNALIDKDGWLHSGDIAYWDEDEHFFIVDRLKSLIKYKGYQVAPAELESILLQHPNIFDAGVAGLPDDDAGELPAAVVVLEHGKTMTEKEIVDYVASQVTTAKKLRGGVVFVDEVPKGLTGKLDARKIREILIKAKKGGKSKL
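Biochemical qHTS of compounds, final roughly 60 µM downward over six points, against 10 nM purified firefly luciferase using Km concentrations of substrates (10 uM D-luciferin, 10 uM ATP) in Tris acetate pH 7.5 buffer; luminescence output.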
Rab9 promoter act = Rab9 promoter activation; Huh7 Rab9 promoter-luciferase reporter, luminescence, 24 h; Potency, µM (top dose mostly 9.22 µM), without a hit: top-dose activation, negative = inhibition, actives largely listed as activators; 320,000 compounds, 2.8% hits; AID 485297; note: % of control where 0% means no effect; nearly all actives have a fitted effect of over 60% in size
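Cells were plated at 1500 per well in reduced-serum medium with 10% FBS and left 2 h. Compound in DMSO was then added for 24 h at 37 °C. Reporter signal was read by luminescence after 10 min with luciferase detection reagent.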
Luc counter = blocks Kinase-Glo luciferase, a counter-screen artifact. Q27757. Kinase-Glo luciferase, ATP luminescence, 8 min. Potency, µM (doses to about 38.3 µM), for inactives: at the highest dose activity change, negative = inhibition, actives largely listed as inhibitors. 200,000 compounds, 0.28% hits. AID 1379; note: % is set by controls: 0 for no effect and ±100 for the full control effect; nearly all actives have a fitted effect of over 60% in size
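Kinase-Glo luciferase light output from ATP and luciferin was measured with 10 uM ATP, within the enzyme's linear range. Buffer: 50 mM imidazole pH 7.2, 50 mM KCl, 7 mM MgCl2, 0.01% Tween 20, 0.05% BSA; luminescence read after 8 min at ambient temperature.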
* hit, by the source's call; ? = inconclusive; / = no result shown; [ ] = remark or other dose. Calls come from the whole dose curve; as a rule, active = well fitted curve in the direction sought with a large enough effect; inconclusive = small, poorly fitted or top-dose-only effect, or another doubt; inactive = no such curve, though single readings can be large; an effect the other way counts as inactive or inconclusive. Potency is the fitted concentration of half-maximal effect.

SMILES | NPC1 prom act | ELG1 genotoxic | SMN2 splice enh | FLuc counter | Rab9 promoter act | Luc counter
c1csc(-c2ccc(N3CCOCC3)nn2)c1 | 0.398µM* | ? | / | 2.39µM* | 0.501µM* | /
O=C(c1cccc(F)c1)N1CCC2(CC1)CCN(c1ccncc1)CC2 | / | / | -29.8% | / | / | 1.2%
O=C(CN1C(=O)S/C(=C\c2ccccc2)C1=O)NC1CCS(=O)(=O)C1 (stereo not given) | 0.9% | 0.4% | / | 2.9% | -4.3% | /
Cc1oc(-c2ccccc2Cl)nc1CSc1nncn2c1cc1occc12 | / | / | / | 2.3% | / | /
O=C(c1ccco1)N1CCN(C(=O)c2cc(-c3ccccn3)nc3ccc(Cl)cc23)CC1 | -2.6% | -11.9% | -0.7% | 19µM* | -9.3% | 5.7%
COc1ccc2cc(CCNC(=O)c3cccs3)c(=O)[nH]c2c1 | 2.82µM* | ? | 6.31µM* | 10.7µM* | 2µM* | 2.1%
O=C1c2ccccc2CCC12N=NCC2c1ccccc1 (stereo not given) | -5.4% | 1.9% | -14.7% | 16.9µM* | -4.8% | -2.8%
Cc1cc(=O)[nH]c2nnc(-c3ccc(Br)cc3)n12 | 2.82µM* | ? | / | 0.953µM* | ? | /
CS(=O)(=O)N1CCN(c2ccc(NC(=O)c3ccc(Br)o3)cc2)CC1 | 2.82µM* | 1.46µM* | 7.08µM* | -15.4% | 3.16µM* | 0.1%
O=Cc1ccc(OC(=O)/C=C/c2ccccc2)cc1 | -1.3% | 0.6% | / | 19µM* | 5.1% | /
COc1ccc(-n2nc([N+](=O)[O-])c(=NCc3cccnc3)n2O)cc1 | 3.55µM* | ? | 25.6% | ? | 2.82µM* | 0.8%
Cc1ccc(Cl)cc1N1CCN(C(=O)c2sc3nc4n(c(=O)c3c2C)CCC4)CC1 | / | / | / | -1.1% | / | /
C=CCn1c(=O)c2ccccc2n2c(SCc3nc4ccccc4s3)nnc12 | 4.7% | ? | -25.6% | 12µM* | ? | 12.4%
CCOc1cccc(C2c3c(oc4ccccc4c3=O)C(=O)N2c2nc(C)c(C(=O)OC)s2)c1 (stereo not given) | / | / | -2.9% | -3.7% | / | /
O=C(NCc1cccnc1)C(C(=O)c1ccc(F)cc1)n1ccccc1=O (stereo not given) | 2.0% | 18.4µM* | 6.5% | -1.8% | 16.4% | -0.5%
COc1ccc(Br)cc1Cn1nnc(C(=O)Nc2cccc(SC)c2)c1N | / | / | -19.0% | -0.7% | / | /
O=C(N/N=C/c1cccnc1)c1cccc(Br)c1 | 1.7% | 4.7% | / | ? | 20.5% | /
CC(C)OC(=O)c1c(NC(=O)C2c3ccccc3Oc3ccccc32)sc2c1CCCC2 | / | / | -7.0% | -0.8% | / | /
COc1ccc(-c2cc(C(F)(F)F)nc(SCC(=O)NCCc3ccc(OC)c(OC)c3)n2)cc1 | / | / | -6.2% | 0.5% | / | /
O=C(N/N=C/c1c[nH]c2ccccc12)c1cccs1 | ? | 23.1µM* | / | 9.53µM* | ? | /
O=C(NCCN1CCOCC1)c1cc(-c2cccs2)on1 | 12.6% | ? | -2.5% | -15.3% | ? | 1.0%
O=C(COC(=O)c1ccccc1[N+](=O)[O-])NC(=O)c1ccccc1 | -1.1% | 5.6% | / | 16.9µM* | -6.0% | /
O=C(Nn1c(O)c(C=C2N=c3ccccc3=N2)sc1=S)c1ccccc1 | 0.0% | 6.1% | 0.3% | 6.01µM* | -3.8% | -3.9%
CCOc1ccc(N/C=C/C(=O)c2ccccc2)c([N+](=O)[O-])c1 | 0.1µM* | ? | 0.562µM* | 0.12µM* | 0.1µM* | 11.2µM*
COc1ccccc1N1CCN(C(=O)c2cnn(-c3ccc(C)c(C)c3)c2C2CCN(C(=O)OC(C)(C)C)CC2)CC1 | / | / | / | -2.5% | / | /
SMILES | NPC1 prom act | ELG1 genotoxic | SMN2 splice enh | FLuc counter | Rab9 promoter act | Luc counter
CC1=NN(c2ccccc2)C(=O)/C1=C\c1c(C)[nH]n(-c2ccccc2)c1=O | 3.4% | -2.9% | -21.7% | ? | -0.4% | -1.7%
CC/C(=N\NC(=O)c1cc(C2CC2)[nH]n1)c1ccccc1 | 3.55µM* | ? | / | 13.5µM* | ? | /
O=C1CCCN1CCC(=O)N1CCCC(CO)(Cc2ccccc2)C1 (stereo not given) | ? | 7.7%[9.26 µM] | / | 16.9µM* | 3.55µM* | /
Cc1nc2c(c(SCC(=O)Nc3ccccc3C(F)(F)F)n1)CCC2 | / | / | / | -1.6% | / | /
O=C(Nc1ccc(S(=O)(=O)Nc2ncccn2)cc1)c1ccccc1NS(=O)(=O)c1ccc(F)cc1 | -9.9% | 0.2% | -7.4% | ? | -5.4% | 2.5%
CC1CCC(NC(=O)c2ccc(NS(=O)(=O)c3ccc4[nH]c(=O)[nH]c4c3)cc2)CC1 (stereo not given) | ? | 18.3µM* | / | ? | ? | /
